Measurements from PubChem BioAssay AID1159580 (chemical genetic matrix, 2015).
About 2,000 (36%) of roughly 5,500 compounds were called active. Another 18% or so got no clear call; they are omitted. Cut-off read from the data, not from the text of the source: active = normalized growth mostly below about 0.91 (no sharp cut-off); inconclusive = no clear call, values can overlap the other calls; inactive = mostly above about 0.92. This is one part of the list.

Assay: chemical genetic growth profiling, strain panel (AID 1159580);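 note: tested at 20 µM; growth read once vehicle control cultures reached saturation at 30 °C; 1 = growth at the plate median or of vehicle wells; lower values mean less growth of the strain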
Conditions: S. cerevisiae deletion strains, growth OD
[1] = locus YGR078C, strain PAC10, stronger effect = lower value
[2] = locus YHR030C, strain SLT2, stronger effect = lower value
[3] = locus YJL095W, strain BCK1, stronger effect = lower value
[4] = locus YMR263W, strain SAP30, stronger effect = lower value
[5] = locus YMR307W, strain GAS1, stronger effect = lower value
[6] = locus YPL055C, strain LGE1, stronger effect = lower value

Measured: normalized growth

CC(C)CCCC(C)C1CCC2C3CCC4CC(=O)CCC4(C)C3CCC12C (stereo not drawn)
inactive: locus YAL013W, strain DEP1, stronger effect = lower value 1.01 | locus YBR021W, strain FUR4, stronger effect = lower value 1.02 | locus YBR229C, strain ROT2, stronger effect = lower value 1 | locus YCL029C, strain bik1, stronger effect = lower value 1.02 | locus YDL035C, strain GPR1, stronger effect = lower value 1.06 | locus YDL074C, strain BRE1, stronger effect = lower value 1.07 | locus YDL101C, strain DUN1, stronger effect = lower value 1.02 | locus YDL134C, strain PPH21, stronger effect = lower value 1.03 | locus YDL185W, strain tfp1, stronger effect = lower value 1.01 | locus YDL192W, strain arf1, stronger effect = lower value 1.05 | locus YDR101C, strain arx1, stronger effect = lower value 1.02 | locus YDR150W, strain NUM1, stronger effect = lower value 1 | locus YDR162C, strain NBP2, stronger effect = lower value 1.05 | locus YDR318W, strain mcm21, stronger effect = lower value 1.01 | locus YDR388W, stronger effect = lower value 1.02 | locus YDR502C, strain sam2, stronger effect = lower value 1.01 | locus YEL061C, strain CIN8, stronger effect = lower value 1.02 | locus YER110C, stronger effect = lower value 1.02 | locus YER155C, strain BEM2, stronger effect = lower value 1 | locus YER167W, strain BCK2, stronger effect = lower value 1 | locus YGL078C, strain dbp3, stronger effect = lower value 1.02 | locus YGL086W, strain mad1, stronger effect = lower value 1.02 | locus YGL248W, strain PDE1, stronger effect = lower value 1.04 | [1] 1.03 | locus YGR135W, strain pre9, stronger effect = lower value 1.03 | locus YGR252W, strain gcn5, stronger effect = lower value 1 | [2] 1.02 | locus YHR079C, strain IRE1 (second series), stronger effect = lower value 1 | locus YHR094C, strain hxt1, stronger effect = lower value 1.04 | locus YHR129C, strain ARP1, stronger effect = lower value 1.02 | locus YHR200W, strain rpn10, stronger effect = lower value 1.01 | locus YIL066C, strain RNR3, stronger effect = lower value 1.05 | locus YIL073C, strain SPO22, stronger effect = lower value 1.11 | locus YIL125W, strain kgd1, stronger effect = lower value 1.01 | locus YIR030C, strain dcg1, stronger effect = lower value 1.02 | [3] 1.06 | locus YJL134W, strain LCB3, stronger effect = lower value 1.01 | locus YJL168C, strain set2, stronger effect = lower value 1.01 | locus YJL187C, strain SWE1 (second series), stronger effect = lower value 1.03 | locus YJR043C, strain POL32, stronger effect = lower value 1.02 | locus YJR075W, strain HOC1, stronger effect = lower value 1.03 | locus YKL009W, strain mrt4, stronger effect = lower value 1.06 | locus YKL068W, stronger effect = lower value 1.01 | locus YKL085W, strain MDH1 (second series), stronger effect = lower value 1.02 | locus YKL085W, strain MDH1, stronger effect = lower value 1.02 | locus YKL190W, strain CNB1, stronger effect = lower value 1 | locus YKR001C, strain vps1, stronger effect = lower value 1.09 | locus YLR039C, strain RIC1, stronger effect = lower value 1.08 | locus YLR058C, strain SHM2, stronger effect = lower value 1.03 | locus YLR102C, strain apc9, stronger effect = lower value 1.02 | locus YLR262C, strain YPT6, stronger effect = lower value 1.09 | locus YLR268W, strain sec22, stronger effect = lower value 1.06 | locus YLR330W, strain CHS5, stronger effect = lower value 1.02 | locus YLR342W, strain FKS1 (second series), stronger effect = lower value 1.06 | locus YLR371W, strain rom2, stronger effect = lower value 1.01 | locus YLR418C, strain cdc73, stronger effect = lower value 1.05 | locus YML016C, strain PPZ1, stronger effect = lower value 1.02 | locus YML032C, strain rad52, stronger effect = lower value 1.02 | locus YML124C, strain tub3, stronger effect = lower value 1.01 | locus YMR078C, strain ctf18, stronger effect = lower value 1.01 | locus YMR223W, strain ubp8, stronger effect = lower value 1.04 | [4] 1.02 | [5] 1.19 | locus YNL067W, strain RPL9B, stronger effect = lower value 1.02 | locus YNL128W, strain TEP1, stronger effect = lower value 1.06 | locus YNL153C, strain GIM3, stronger effect = lower value 1.03 | locus YNL233W, strain BNI4, stronger effect = lower value 1 | locus YNL250W, strain rad50, stronger effect = lower value 1.02 | locus YNL271C, strain bni1, stronger effect = lower value 1.01 | locus YNL298W, strain CLA4, stronger effect = lower value 1.01 | locus YNL307C, strain MCK1, stronger effect = lower value 1.01 | locus YNL322C, strain KRE1, stronger effect = lower value 1.01 | locus YNR052C, strain pop2, stronger effect = lower value 1.01 | locus YOL012C, strain htz1 1.43 | locus YOL147C, strain pex11, stronger effect = lower value 1.01 | locus YOR061W, strain CKA2, stronger effect = lower value 1.04 | locus YOR069W, strain VPS5, stronger effect = lower value 1.01 | locus YOR136W, strain idh2, stronger effect = lower value 1.02 | locus YOR144C, strain elg1, stronger effect = lower value 1.01 | locus YOR184W, strain ser1, stronger effect = lower value 1.07 | locus YOR316C, strain cot1, stronger effect = lower value 1.02 | [6] 1.03 | locus YPL241C, strain CIN2, stronger effect = lower value 1.01 | locus YPR119W, strain clb2, stronger effect = lower value 1.01 | locus YPR141C, strain kar3, stronger effect = lower value 1.02 | locus YPR163C, strain tif3, stronger effect = lower value 1.03 | locus YPR167C, strain met16, stronger effect = lower value 1.02 | strain wtn01, stronger effect = lower value 1.04

C[C@]12CCC3C(CC[C@H]4C[C@H](O)CC[C@]34C)C1CCC2=O (stereo partly drawn)
active: [2] 0.63 | locus YHR079C, strain IRE1, stronger effect = lower value 0.831 | [3] 0.736 | locus YJR066W, strain TOR1, stronger effect = lower value 0.815
inactive: locus YLR113W, strain HOG1, stronger effect = lower value 0.912 | locus YNL183C, strain NPR1, stronger effect = lower value 0.837 | locus YOR231W, strain MKK1, stronger effect = lower value 0.861 | locus YPL256C, strain CLN2, stronger effect = lower value 0.853

CC(=O)[C@H]1CC[C@H]2[C@@H]3CC[C@H]4C[C@H](O)CC[C@]4(C)[C@H]3C(=O)C[C@]12C
inactive: locus YAL040C, strain CLN3, stronger effect = lower value 0.999 | locus YCL061C, strain MRC1 (second series), stronger effect = lower value 0.995 | locus YDR363W, strain ESC2, stronger effect = lower value 0.983 | locus YER002W, strain NOP16, stronger effect = lower value 0.993 | [1] 0.994 | [4] 1 | [5] 0.981 | locus YNL175C, strain NOP13, stronger effect = lower value 0.974 | locus YNL197C, strain WHI3, stronger effect = lower value 0.994 | locus YNL224C, strain SQS1, stronger effect = lower value 1.01 | locus YOR083W, strain WHI5 (second series), stronger effect = lower value 0.997 | [6] 0.947
